Data from the supplement of paper PMC9135407.
Where a name gives a salt, the structure may show the parent alone.

test system: primary human hepatic stellate cells (donor 1); assay: PSMB2 reference mRNA level vs DMSO (fold); higher = more PSMB2 expression; details: 48 h
Description: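 Secondary qRT-PCR screen in primary human HSCs (donor 1), 384-well plates, with compounds dispensed in quadruplicate and incubated for 48 h. Cells-to-CT lysates were used for multiplexed TaqMan qPCR of ACTA2 or COL1A1 with PSMB2 as reference. Fold changes versus DMSO come from a linear model (Ct_gene ~ Ct_PSMB2 + plate + chemical). A hit is defined as COL1A1 and ACTA2 FC <0.5 (FDR <0.05) with PSMB2 between 0.2 and 2.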

SMILES	PSMB2 reference mRNA level
CNCCCC1c2ccccc2C=Cc2ccccc21 [Protryptyline hydrochloride] (22.2333 µM)	1.06
Cc1ccc(NC(=O)c2ccc(CN3CCN(C)CC3)cc2)cc1Nc1nc(-c2cccnc2)cs1 [Masitinib (AB1010, Masivet)] (6.66667 µM)	0.679
O=C(Nc1cc(C(F)(F)F)cc(C(F)(F)F)c1)c1cc(Cl)ccc1O (33.3333 µM)	1.2
NC(N)=NC(=O)c1nc(Cl)c(N2CCCCCC2)nc1N [5-(N,N-hexamethylene)amiloride] (33.3333 µM)	0.641
CCCCCCCCCCCCC/C=C/[C@@H](O)[C@H](CO)N(C)C [N,N-Dimethylsphingosine] (3.33333 µM)	0.511
CCN(CC)CCOc1ccc(Cc2ccccc2)cc1 [DPPE fumarate] (33.3333 µM)	0.798
Cc1[nH]c(/C=C2\C(=O)Nc3ccc(S(=O)(=O)N(C)c4cccc(Cl)c4)cc32)c(C)c1C(=O)N1CCN(C)CC1 (33.3333 µM)	0.98
CN1CCN(C2=Cc3ccccc3Oc3ccc(Cl)cc32)CC1 (33.3333 µM)	0.977
C[C@H]1O[C@@H](O[C@H]2[C@@H](O)C[C@H](O[C@H]3[C@@H](O)C[C@H](O[C@H]4CC[C@@]5(C)[C@H](CC[C@@H]6[C@@H]5C[C@@H](O)[C@]5(C)[C@@H](C7=CC(=O)OC7)CC[C@]65O)C4)O[C@@H]3C)O[C@@H]2C)C[C@H](O)[C@@H]1O [Digoxin] (33.3333 µM)	1.06
CN1CCN(Cc2ccc(-c3cnc4[nH]cc(-c5ccc6[nH]ccc6c5)c4c3)cc2)CC1 (6.66667 µM)	0.507
Cc1ccc(-c2ccc3c(ccc4sc5c(c43)NC[C@@H](C)NC5=O)n2)cn1 (33.3333 µM)	3.41
C#C[C@]1(O)CC[C@H]2[C@@H]3CCC4=Cc5oncc5C[C@]4(C)[C@H]3CC[C@@]21C [Danazol] (33.3333 µM)	0.993
CN1CCC(=C2c3ccccc3C=Cc3ccccc32)CC1 [Cyproheptadine] (33.3333 µM)	0.904
CCN(CC)CC#CCOC(=O)C(O)(c1ccccc1)C1CCCCC1 (stereo not given) [Oxybutynin chloride] (16.9333 µM)	1.08
CCN1CCC(n2cc(CNc3cc(Cl)c4ncc(C#N)c(Nc5ccc(F)c(Cl)c5)c4c3)nn2)CC1 (33.3333 µM)	0.0139
Cn1cc(CNCC2CCN(c3ncc(C(=O)NO)cn3)CC2)c2ccccc21 [Quisinostat] (33.3333 µM)	0.103
CCCCCCCCCCCCCCCCn1cc[n+](Cc2ccccc2)c1C (11.1 µM)	0.00468
CC1(C)CC(=O)c2c(C(F)(F)F)nn(-c3ccc(C(N)=O)c(N[C@H]4CC[C@H](OC(=O)CN)CC4)c3)c2C1 (33.3333 µM)	0.59
Cc1cccc(Nc2nc(-c3ccncc3)cs2)c1 (11.1 µM)	1.45
O=C1NCN(c2ccccc2)C12CCN(CCCC(c1ccc(F)cc1)c1ccc(F)cc1)CC2 [Fluspirilene] (14.0333 µM)	1.38

SMILES	PSMB2 reference mRNA level
CC(C)c1cc(-c2n[nH]c(=O)n2-c2ccc3c(ccn3C)c2)c(O)cc1O [Ganetespib (STA-9090)] (33.3333 µM)	0.415
CNCc1ccc(-c2[nH]c3cc(F)cc4c3c2CCNC4=O)cc1 (33.3333 µM)	0.974
C[C@]12CC[C@H](O)CC1=CC[C@@H]1[C@@H]2CC[C@]2(C)C(n3cnc4ccccc43)=CC[C@@H]12 [Galeterone] (33.3333 µM)	0.0945
CN1CCCN(C(c2ccccc2)c2ccc(Cl)cc2)CC1 (stereo not given) [Homochlorcyclizine dihydrochloride] (33.3333 µM)	1.19
CC#CCOC(=O)c1c(C)nc2sc3c(c2c1N)CCC(O)C3 (stereo not given) (33.3333 µM)	0.434
Cc1ccc(NC(=O)C(C)C)cc1C1CCN(Cc2ccc(Oc3ccc(F)c(F)c3)cc2)CC1 (33.3333 µM)	2.26
Cn1cc(C2=C(c3ccc(Cl)cc3Cl)C(=O)NC2=O)c2ccccc21 (33.3333 µM)	0.517
COc1cc2nc(N3CCCN(C)CC3)nc(NC3CCN(Cc4ccccc4)CC3)c2cc1OC (3.33333 µM)	0.211
CS(=O)(=O)CCNCc1ccc(-c2ccc3ncnc(Nc4ccc(OCc5cccc(F)c5)c(Cl)c4)c3c2)o1 (6.66667 µM)	1.27
CNCCCC12CCC(c3ccccc31)c1ccccc12 [Maprotiline hydrochloride] (33.3333 µM)	1.89
CCOC(=O)C1=C(COCCN)NC(C)=C(C(=O)OC)C1c1ccccc1Cl (stereo not given) (33.3333 µM)	1.28
COc1ccc(NS(=O)(=O)c2sc3ccc(Cl)cc3c2C)cc1N1CCNCC1 (33.3333 µM)	0.507
Clc1ccccc1CNCC1CCC(CNCc2ccccc2Cl)CC1 (stereo not given) (33.3333 µM)	0.138
CC[C@@H]1C(=O)N(C)c2cnc(Nc3ccc(C(=O)NC4CCN(C)CC4)cc3OC)nc2N1C1CCCC1 (33.3333 µM)	0.0022
O=S(=O)(NCCNC/C=C/c1ccc(Br)cc1)c1cccc2cnccc12 [H-89, Dihydrochloride] (11.1 µM)	1.02
CC[C@]1(O)C[C@@H]2CN(CCc3c([nH]c4ccccc34)[C@@](C(=O)OC)(c3cc4c(cc3OC)N(C)[C@H]3[C@@](O)(C(=O)OC)[C@H](OC(C)=O)[C@]5(CC)C=CCN6CC[C@]43[C@@H]65)C2)C1 [Vinblastine sulfate] (33.3333 µM)	0.0998
Cc1nc2ccc(-n3ncc(C(=O)c4cc5ccccc5[nH]4)c3N)cc2[nH]1 (33.3333 µM)	0.324
C[C@@H](CN1CCC(n2c(=O)[nH]c3cc(Cl)ccc32)CC1)NC(=O)c1ccc2ccccc2c1 (33.3333 µM)	0.16
CSc1ccc2c(c1)C(N1CCN(C)CC1)Cc1ccccc1S2 (stereo not given) [Methiothepin maleate] (33.3333 µM)	0.000808
c1ccc2c(NCCCCCCCNc3c4c(nc5ccccc35)CCCC4)c3c(nc2c1)CCCC3 [bis(7)-Tacrine] (3.33333 µM)	0.971
